Experimental data reported in PubChem BioAssay AID1159580 (chemical genetic matrix, 2015).
Where “and” joins values, the source holds several entries; their conditions need not be identical. Equal values may be shown once. The whole screen tested about 5,500 compounds, of which about 2,000 (36%) were called active. Roughly 18% stayed inconclusive and do not appear here. Rule as the data show it: active = normalized growth mostly below about 0.91 (no sharp cut-off); inconclusive = no clear call, values can overlap the other calls; inactive = mostly above about 0.92. The list shows a part of the results.

Assay: chemical genetic growth profiling, strain panel (AID 1159580);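 also: tested at 20 µM; growth read once vehicle control cultures reached saturation at 30 °C; 1 = growth at the plate median or of vehicle wells; lower values mean less growth of the strain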
Conditions: S. cerevisiae deletion strains, growth OD

Measured: normalized growth

COc1cc(-c2coc3cc(O[C@@H]4O[C@H](CO)[C@@H](O)[C@H](O)[C@H]4O)c(OC)c(O)c3c2=O)cc(O)c1OC
inactive: locus YAL021C, strain ccr4, stronger effect = lower value 1.01 | locus YAL026C, strain drs2, stronger effect = lower value 1.01 | locus YAL030W, strain snc1, stronger effect = lower value 0.988 | locus YBL061C, strain skt5, stronger effect = lower value 0.997 | locus YBR009C, strain hhf1, stronger effect = lower value 0.986 | locus YBR021W, strain FUR4, stronger effect = lower value 1.02 | locus YBR023C, strain chs3, stronger effect = lower value 0.989 | locus YBR171W, strain sec66, stronger effect = lower value 0.99 | locus YBR229C, strain ROT2, stronger effect = lower value 0.994 | locus YBR231C, strain swc5, stronger effect = lower value 0.983 | locus YBR279W, strain paf1, stronger effect = lower value 1 | locus YCL011C, strain gbp2, stronger effect = lower value 0.999 | locus YCL016C, strain dcc1, stronger effect = lower value 0.996 | locus YCL029C, strain bik1, stronger effect = lower value 1.01 | locus YCL061C, strain MRC1, stronger effect = lower value 0.994 | locus YCL069W, strain vba3, stronger effect = lower value 1.01 | locus YCR088W, strain abp1, stronger effect = lower value 0.997 | locus YDL005C, strain med2, stronger effect = lower value 0.98 | locus YDL035C, strain GPR1, stronger effect = lower value 1.04 | locus YDL040C, strain nat1, stronger effect = lower value 0.994 | locus YDL074C, strain BRE1, stronger effect = lower value 1.08 | locus YDL101C, strain DUN1, stronger effect = lower value 0.987 | locus YDL185W, strain tfp1, stronger effect = lower value 0.997 | locus YDL192W, strain arf1, stronger effect = lower value 1.02 | locus YDR001C, strain nth1, stronger effect = lower value 1.01 | locus YDR069C, strain doa4, stronger effect = lower value 0.986 | locus YDR101C, strain arx1, stronger effect = lower value 1.03 | locus YDR137W, strain rgp1, stronger effect = lower value 1.02 | locus YDR150W, strain NUM1, stronger effect = lower value 1.02 | locus YDR159W, strain sac3, stronger effect = lower value 0.973 | locus YDR162C, strain NBP2, stronger effect = lower value 1.03 | locus YDR195W, strain ref2 0.939 | locus YDR297W, strain sur2, stronger effect = lower value 1.01 | locus YDR318W, strain mcm21, stronger effect = lower value 1.02 | locus YDR334W, strain swr1, stronger effect = lower value 0.997 | locus YDR335W, strain msn5, stronger effect = lower value 1 | locus YDR388W, stronger effect = lower value 1 | locus YDR392W, strain spt3, stronger effect = lower value 0.874 | locus YDR502C, strain sam2, stronger effect = lower value 1 | locus YEL003W, strain gim4, stronger effect = lower value 0.982 | locus YEL037C, strain rad23, stronger effect = lower value 1.01 | locus YEL061C, strain CIN8 (second series), stronger effect = lower value 1 | locus YEL061C, strain CIN8, stronger effect = lower value 1 | locus YER015W, strain faa2, stronger effect = lower value 1 | locus YER016W, strain bim1, stronger effect = lower value 0.996 | locus YER110C, stronger effect = lower value 0.996 | locus YER111C, strain swi4, stronger effect = lower value 1 | locus YER155C, strain BEM2 (second series), stronger effect = lower value 0.928 | locus YER155C, strain BEM2, stronger effect = lower value 0.991 | locus YER167W, strain BCK2, stronger effect = lower value 0.993 | locus YFR010W, strain ubp6, stronger effect = lower value 0.999 | locus YGL078C, strain dbp3, stronger effect = lower value 0.988 | locus YGL086W, strain mad1, stronger effect = lower value 1 | locus YGL167C, strain pmr1, stronger effect = lower value 0.996 | locus YGL173C, strain kem1, stronger effect = lower value 1 | locus YGL227W, strain vid30, stronger effect = lower value 0.995 | locus YGL240W, strain doc1, stronger effect = lower value 0.961 | locus YGL248W, strain PDE1, stronger effect = lower value 0.982 | locus YGL253W, strain hxk2, stronger effect = lower value 1.02 | locus YGR135W, strain pre9, stronger effect = lower value 0.97 | locus YGR252W, strain gcn5, stronger effect = lower value 0.997 | locus YHR013C, strain ard1, stronger effect = lower value 0.979 | locus YHR027C, strain rpn1, stronger effect = lower value 0.995 | locus YHR030C, strain SLT2, stronger effect = lower value 1.01 | locus YHR079C, strain IRE1 (second series), stronger effect = lower value 1 | locus YHR079C, strain IRE1, stronger effect = lower value 1.01 | locus YHR094C, strain hxt1, stronger effect = lower value 0.993 | locus YHR129C, strain ARP1, stronger effect = lower value 0.999 | locus YHR142W, strain chs7, stronger effect = lower value 1.02 | locus YHR200W, strain rpn10, stronger effect = lower value 1 | locus YIL066C, strain RNR3, stronger effect = lower value 1 | locus YIL073C, strain SPO22, stronger effect = lower value 1.05 | locus YIL125W, strain kgd1, stronger effect = lower value 0.997 | locus YIR030C, strain dcg1, stronger effect = lower value 0.994 | locus YJL092W, strain hpr5, stronger effect = lower value 1 | locus YJL095W, strain BCK1 (second series), stronger effect = lower value 1 | locus YJL095W, strain BCK1, stronger effect = lower value 1.02 and 1.01 | locus YJL115W, strain asf1, stronger effect = lower value 0.993 | locus YJL129C, strain trk1, stronger effect = lower value 1 | locus YJL134W, strain LCB3, stronger effect = lower value 0.992 | locus YJL154C, strain vps35, stronger effect = lower value 0.997 | locus YJL164C, strain tpk1, stronger effect = lower value 1 | locus YJL166W, strain qcr8, stronger effect = lower value 0.991 | locus YJL168C, strain set2, stronger effect = lower value 0.995 | locus YJL187C, strain SWE1 (second series), stronger effect = lower value 0.991 | locus YJR043C, strain POL32, stronger effect = lower value 1.05
